This is part of a sample that, as a whole, favours compounds with a hit. Of some 83,000 tested, about 20% had one in any assay.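 For each line, cells grew in 96-well plates with the test compound present at a single concentration for 48 hours.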 A number with no mark means an inactive call. Activity calls are given as the source filed them. How the source made its calls: active means growth percent below 10; inactive means the rest.
What was measured:
Test in all cases: NCI-60 one-dose screen, 48 h (100 = growth as untreated, 0 = no growth, -100 = all killed)
Settings in all cases: 10 µM unless noted
DU-145 prostate = test system: DU-145 prostate
K-562 leukemia = test system: K-562 leukemia
MALME-3M melanoma = test system: MALME-3M melanoma
MDA-MB-231 breast = test system: MDA-MB-231 breast
RXF 393 renal = test system: RXF 393 renal
SF-268 CNS = test system: SF-268 CNS
SF-295 CNS = test system: SF-295 CNS
SF-539 CNS = test system: SF-539 CNS
UACC-257 melanoma = test system: UACC-257 melanoma
M14 melanoma = test system: M14 melanoma
HCT-15 colon = test system: HCT-15 colon
HT29 colon = test system: HT29 colon
SNB-75 CNS = test system: SNB-75 CNS
SNB-19 CNS = test system: SNB-19 CNS
U251 CNS = test system: U251 CNS
PC-3 prostate = test system: PC-3 prostate
SK-MEL-5 melanoma = test system: SK-MEL-5 melanoma
UACC-62 melanoma = test system: UACC-62 melanoma
LOX IMVI melanoma = test system: LOX IMVI melanoma
SK-MEL-28 melanoma = test system: SK-MEL-28 melanoma

Compound | growth (DU-145 prostate) [%] | growth (K-562 leukemia) | growth (MALME-3M melanoma) | growth (MDA-MB-231 breast) | growth (RXF 393 renal) | growth (SF-268 CNS) | growth (SF-295 CNS) | growth (SF-539 CNS) | growth (UACC-257 melanoma) | growth (M14 melanoma) | growth (HCT-15 colon) | growth (HT29 colon) | growth (SNB-75 CNS) | growth (SNB-19 CNS) [%] | growth (U251 CNS) | growth (PC-3 prostate) [%] | growth (SK-MEL-5 melanoma) | growth (UACC-62 melanoma) | growth (LOX IMVI melanoma) | growth (SK-MEL-28 melanoma)
CCCC[n+]1ccc(SCC(=O)n2ccc3ccccc32)c2ccccc21 | 94.6 | 66.9% | 95.9% | 92.4% | 94.9% | 101% | 96.5% | 103% | 95.7% | 98.8% | 103% | 96.9% | 92.7% | 97.4 | 89.3% | 90.9 | 85.8% | 77.7% | 101% | 109%
N#Cc1c(-c2cccs2)cc(-c2cnccn2)nc1SCC(=O)N/N=C/c1cccs1 | 37.3 | 63.2% | 39.2% | 40.3% | -1.38% (active) | 53.7% | 48.8% | 9.8% (active) | 53.9% | 57.4% | 62.8% | 30.9% | 42.8% | 47.7 | 19.5% | 53.6 | 20.5% | 55.6% | 7.29% (active) | 27.5%
Brc1cccc(-c2cc(-c3cnc4c(c3)OCCO4)n[nH]2)c1 | 70.4 | 16.6% | 37% | 68.8% | 47.9% | 76.5% | 51.5% | 47.6% | 73.2% | 27.1% | 21.1% | 18.8% | 46.9% | 59.8 | 43.3% | 79.1 | 24.2% | 55.5% | 37.1% | 59%
CN1CCN(c2ccc(Nc3nc(NCCCNS(=O)(=O)c4ccc(Cl)cc4)c4sccc4n3)cc2)CC1 | 30.8 | 12.5% | -88.4% (active) | 9.29% (active) | -76.7% (active) | 5.08% (active) | -68.5% (active) | -85.3% (active) | -80.2% (active) | -60.4% (active) | 6.7% (active) | -69.7% (active) | 19.8% | 39.5 | -11.3% (active) | 51.5 | -91.1% (active) | -30.5% (active) | -84.6% (active) | -71.9% (active)
COC(=O)N1CCN(CCNCc2ccc(NC(=O)c3ccc(C)c(C#Cc4cnc5cccnn45)c3)cc2C(F)(F)F)CC1 | 44.9 | 5.18% (active) | -49.1% (active) | -9.19% (active) | -47.2% (active) | 28.2% | -25.1% (active) | -15.9% (active) | -10.6% (active) | 8.75% (active) | 6.88% (active) | 17.3% | 17.4% | 59.6 | 36.2% | 25.5 | -75.2% (active) | 39.3% | -79.5% (active) | 12%
CC1=C(C)C(=O)C(Nc2cccc(C(=O)OC(C)(C)C)c2)=CC1=O | 69.9 | 77.2% | 64.9% | 66.2% | 73.4% | 80.5% | 94.3% | 89.9% | 62.5% | 88.3% | 60.4% | 104% | 71% | 78.2 | 64.3% | 76.7 | 31.3% | 65.6% | 47.3% | 96.5%
CC(C)Sc1nc(-c2ccccc2)c(C#N)c(N2CCOCC2)n1 | 83.1 | 62.4% | 36.5% | 63.7% | 45.7% | 79% | 51.1% | 50.2% | 97.5% | 96.9% | 80.2% | 71.8% | 9.58% (active) | 69 | 44.8% | 82 | 95.5% | 91.7% | 35.6% | 88.6%
CC1(C)C=Cc2cc(/C(N)=N/C(N)=N/c3nc4ccccc4s3)ccc2O1 | 94.9 | 57.6% | 104% | 77.5% | 103% | 93.2% | 81.6% | 97.3% | 104% | 103% | 57.7% | 95.1% | 101% | 96.6 | 89.8% | 34.7 | 87.9% | 96.7% | -56.3% (active) | 108%
O=C(CSc1nnc(-c2ccc(Cl)cc2)n1-c1ccccc1)Nc1cccc(F)c1 | 58.1 | 48% | 52.7% | 27% | 25.6% | 56.2% | 9.38% (active) | -1.04% (active) | 85.9% | 62.9% | 67.8% | 48.1% | -14.1% (active) | 48.3 | 14.1% | 62.1 | 87.9% | 93.5% | 0.1% (active) | 78%
O=S(=O)(Oc1ccc(-c2cn3ccoc3n2)cc1)c1cccc(C(F)(F)F)c1 | 101 | 101% | 98.6% | 102% | 98.2% | 102% | 90.4% | 94.3% | 101% | 105% | 95.6% | 103% | 96.3% | 95.2 | 101% | 95.2 | 96.1% | 86.5% | 94.7% | 106%
CCCCCCNC(=O)Oc1ccc(/C(=C(/C)c2ccc(Cl)cc2)c2ccc(OCCN3CCCCCC3)cc2)cc1 | 86.3 | 8.93% (active) | 75.4% | 76.1% | 44.1% | 77.2% | 70% | 67% | 75.1% | 30.9% | 9.59% (active) | 21.3% | 99.6% | 68.4 | 55.8% | 49.2 | 73.6% | 63.8% | 32.8% | 84%
CCN(CC)c1ccc(/C=N/NC(=O)c2ccc(S(N)(=O)=O)cc2)c(O)c1 | 31.1 | 12.4% | -1.7% (active) | 34% | -4.11% (active) | 20.5% | 12.6% | 5% (active) | -10.2% (active) | 1.08% (active) | 20.9% | 25.4% | 47.8% | 29.9 | 20.8% | 34.9 | -7.45% (active) | -3.75% (active) | 0.484% (active) | 20.6%
CCc1nnc(NC(=O)c2cc(-c3ccc(Cl)cc3Cl)oc2C)s1 | 93.5 | 86% | 88.3% | 91.5% | 109% | 89.3% | 94.2% | 92.4% | 103% | 93.3% | 70.5% | 89.7% | 94% | 79.7 | 29.5% | 82.7 | 97.8% | 73.2% | 74.4% | 102%
O=C(NCCNc1cc(-c2cn(-c3ccccc3)nc2-c2cccc(O)c2)ccn1)Nc1cc(C(F)(F)F)cc(C(F)(F)F)c1 | 106 | 86.9% | 90.6% | 92.9% | 86.7% | 88.8% | 89.8% | 89.3% | 101% | 89% | 100% | 95.7% | 75.4% | 97 | 86.8% | 80.7 | 96.8% | 94.1% | 88% | 96.9%
CCOC(=O)C1=C(C)NC(C)=C(C(=O)OC(C)C)C1c1cccc(C#N)c1 (stereo not given) | 104 | 93.9% | 97.2% | 95.2% | 90.8% | 96.9% | 106% | 104% | 104% | 105% | 99.1% | 108% | 84.5% | 101 | 100% | 87.2 | 99.6% | 93.3% | 95.2% | 105%

Reference: PubChem BioAssay (NCI)
